# Measured values published in PubChem BioAssay (NCATS).
# Results filed as inconclusive are left out. The source made the active and inactive calls. Calls come from the whole dose curve; as a rule, active = well fitted cell-killing curve with a large enough effect; inconclusive = small, poorly fitted or top-dose-only effect; inactive = flat fitted curve, though single readings scatter.
# Test: Cellular viability qHTS for adrenocortical cancer (ACC) cell line SW-13 (AID 1963989); note: nearly all actives have a fitted effect of over 65% in size;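 for activity (max response): cells grown in serum-free medium with ITS supplement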
# Details: SW-13 ACC cells viability, CellTiter-Glo, 48 h; activity (max response): hits give low values
# Source text: PI: Naris Nilubol, MD Surgical Oncology Program, National Cancer Institute (NCI) National Institute of Health (NIH), Bethesda, Maryland Adrenocortical cancer (ACC) is a rare malignancy with poor survival outcomes and few treatment options. Currently, mitotane is the only FDA-approved therapy for ACC. Although adjuvant radiation therapy is rarely utilized, it has the potential to improve survival in select cases. Through a quantitative high-throughput drug screen (qHTS), we identified auranofin (AF), a thioredoxin reductase (TXNRD) inhibitor, as a promising candidate drug. This study aims to evaluate whether AF can enhance the efficacy of radiation therapy in the treatment of ACC. Two human ACC cell lines, SW-13 and NCI-H295R, were screened using the National Center for Advancing Translational Sciences (NCATS) Pharmaceutical Collection (NPC) and the Mechanism Interrogation PlatE (MIPE) library (~4,991 compounds). CellTiter-Glo (Cat # G7570, Promega, Madison, WI) was utilized to measure cell viability. Described herein are the results of the corresponding viability assay.
# PROTOCOL TABLE (as described by Inglese J, Shamu CE and Guy RK. 2007) SEQUENCE No. (e.g., 1, 2, 3, etc.); […] (e.g., Cells, Incubation, Reagent, etc.); VALUE; DESCRIPTION. 1; Cells; 5 uL; white, solid-bottom, 1536-well tissue-culture treated plates. 2; Time; overnight culture at 37C with 5% CO2. 3; Compounds and control; 23 nL; Kalypsis pin tool (Wako USA) equipped with a 1536-well pin head to transfer to the assay plates. 4; Time; 48 hours; 37C with 5% CO2. 5; Reagent; 4 uL; CellTiter-Glo luminescent substrate mix. 6; Time; 20 min at room temperature. 7; Detection; Luminescence; ViewLux plate reader NOTES (numbers refer to Sequence numbers above) 1. SW13 cells were harvested from a T175 flask and resuspended in ITS-supplemented DMEM serum-free medium at a concentration of 300 000 cells/mL. Then 5 uL of resuspended cells were dispensed into each well of white, solid-bottom, 1536-well tissue-culture-treated plates using a multidrop combi dispenser. The plates were covered with stainless steel gasket lids. 2-3. The plates were cultured overnight at 37C with 5% CO2. Twenty-three nL of compounds (eight selected concentrations from the NPC / MIPE) or positive control (10 mM stock of bortezomib) in DMSO was transferred to each well of the assay plate using a pin tool (Kalypsys, San Diego, CA, USA). The final concentration of the compounds in the 5 uL assay volume ranged from 0.5 nM to 46 uM. 4-6. After 48 hours of incubation at 37C and 5% CO2, 4 uL of CellTilter-Glo luminescent substrate mix (Promega, Madison, WI, USA) was added to each well. Then the plates were incubated for 20 minutes at room temperature. 7. After incubation, luminescence was measured using a ViewLux plate reader (PerkinElmer, Waltham, MA, USA) with a clear filter was used to measure the number of metabolically competent cells. To determine compound activity in the qHTS assay, the titration-response data for each sample was plotted and modeled by a four-parameter logistic fit yielding IC50 and efficacy (maximal response) values. […] REFERENCES: Inglese J, Shamu CE and Guy RK, Reporting data from high throughput screening of small molecule libraries, Nature Chemical Biology, 2007, 3(8): 438-441. doi.org/10.1038/nchembio0807-438.
# % is set by controls: 0 for no effect and ±100 for the full control effect.
SMILES,activity (max response),Potency
O=C(CCCN1CCN(c2ccccn2)CC1)c1ccc(F)cc1,-12.5% (inactive),–
O=C(O)c1c(O)c(-c2ccccc2)nc2ccccc12,3.37% (inactive),–
N[C@H](C(=O)O)[C@@H](O)c1ccc(O)c(O)c1,16% (inactive),–
CC(C)NC[C@@H](O)COc1cccc2ccccc12,-19.3% (inactive),–
C[C@H](N)C(=O)N[C@@H](C)C(=O)NC1[C@H]2CN(c3nc4c(cc3F)c(=O)c(C(=O)O)cn4-c3ccc(F)cc3F)C[C@@H]12 (some centres undefined),-13.3% (inactive),–
C=CC[N+]1([C@H]2C[C@H]3[C@@H]4CC[C@H]5C[C@H](O)[C@@H](N6CCOCC6)C[C@]5(C)[C@H]4CC[C@]3(C)[C@H]2OC(C)=O)CCCC1,-12.6% (inactive),–
Nc1n[n+]([O-])c2ccccc2[n+]1[O-],-11.6% (inactive),–
CCC(=O)Oc1ccc2c(c1)CC[C@@H]1[C@@H]2CC[C@@]2(C)[C@H]1C[C@@H](OC(=O)CC)[C@@H]2OC(=O)CC,0.953% (inactive),–
Cn1cc(C(=O)[C@@H]2CCc3nc[nH]c3C2)c2ccccc21,-8.02% (inactive),–
Cc1c(Cl)cccc1S(=O)(=O)Nc1nc(CCN2CCOCC2=O)cs1,12.4% (inactive),–
CC(=C(CCOC(=O)C(C)C)SSC(CCOC(=O)C(C)C)=C(C)N(C=O)Cc1cnc(C)nc1N)N(C=O)Cc1cnc(C)nc1N,9% (inactive),–
COc1ccc2cc(CCC(C)=O)ccc2c1,2.06% (inactive),–
CN(C(=O)CCCOc1ccc2[nH]c(=O)ccc2c1)C1CCCCC1,-3.83% (inactive),–
CCc1cc(Nc2nccc(-c3c(-c4ccc(OC)c(C(=O)Nc5c(F)cccc5F)c4)nc4ccccn34)n2)c(OC)cc1N1CCC(N2CCN(S(C)(=O)=O)CC2)CC1,-11.3% (inactive),–
CCn1c(=O)c2c(nc(/C=C/c3ccc(OC)c(OC)c3)n2C)n(CC)c1=O,-21.5% (inactive),–
C[C@H]1CN(C2COC2)CCN1c1ccc(Nc2cc(-c3ccnc(N4CCn5c(cc6c5CC(C)(C)C6)C4=O)c3CO)cn(C)c2=O)nc1,10.6% (inactive),–
COc1ccc(-n2c(SCCCN3C(=O)c4cccc5cccc(c45)C3=O)nnc2-c2ccncc2)cc1,-14.9% (inactive),–
COc1ccc([C@@H]2Sc3ccccc3NC(=O)[C@@H]2O)cc1,–,7.31 µM (active)
COc1ccc2c(c1)C(=O)N(CCc1ccc(S(=O)(=O)NC(=O)NC3CCCCC3)cc1)C(=O)C2(C)C,-10.4% (inactive),–
C/C=C(/C(=C/C)c1ccc(OC(C)=O)cc1)c1ccc(OC(C)=O)cc1,–,18.4 µM (active)
O=C(Cc1ccccc1)Nc1nnc(CCSCCc2nnc(NC(=O)Cc3ccccc3)s2)s1,11.1% (inactive),–
O=C(CCBr)N1CCN(C(=O)CCBr)CC1,-6.49% (inactive),–
CCCCN(CCCC)C(C(N)=O)c1ccc(OC)cc1 (centres undefined),14.1% (inactive),–
C=C[C@@H]1CN2CCC1C[C@H]2[C@H](O)c1ccnc2ccc(OC)cc12 (some centres undefined),5.73% (inactive),–
